High-throughput results (PubChem)
Compounds with a hit are over-represented: about 4.7% of the library has one in this group of screens.
ALR inh – inhibitors of human sulfhydryl oxidase ALR | P55789 | purified ALR, DTT oxidation, H2O2 HRP-luminol luminescence | inhibition, % (concentration not given with the values) | 290,000 tested, 3.8% active | AID 485317;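 active = mean replicate inhibition above about 79%, with every replicate also reaching it, limit read from the data; inconclusive = only one of the two criteria met; inactive = mean below limit and not every replicate reaching it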
PABP polyA inh – blocks human PABP binding to poly(A) RNA. 290,000 tested, 1% active. P11940. fluorescence polarization. inhibition, % at 35 µM;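 note: calls also rest on retests at 20 µM and on dose response follow-up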
Target sequence (P11940 whole entry, looked up): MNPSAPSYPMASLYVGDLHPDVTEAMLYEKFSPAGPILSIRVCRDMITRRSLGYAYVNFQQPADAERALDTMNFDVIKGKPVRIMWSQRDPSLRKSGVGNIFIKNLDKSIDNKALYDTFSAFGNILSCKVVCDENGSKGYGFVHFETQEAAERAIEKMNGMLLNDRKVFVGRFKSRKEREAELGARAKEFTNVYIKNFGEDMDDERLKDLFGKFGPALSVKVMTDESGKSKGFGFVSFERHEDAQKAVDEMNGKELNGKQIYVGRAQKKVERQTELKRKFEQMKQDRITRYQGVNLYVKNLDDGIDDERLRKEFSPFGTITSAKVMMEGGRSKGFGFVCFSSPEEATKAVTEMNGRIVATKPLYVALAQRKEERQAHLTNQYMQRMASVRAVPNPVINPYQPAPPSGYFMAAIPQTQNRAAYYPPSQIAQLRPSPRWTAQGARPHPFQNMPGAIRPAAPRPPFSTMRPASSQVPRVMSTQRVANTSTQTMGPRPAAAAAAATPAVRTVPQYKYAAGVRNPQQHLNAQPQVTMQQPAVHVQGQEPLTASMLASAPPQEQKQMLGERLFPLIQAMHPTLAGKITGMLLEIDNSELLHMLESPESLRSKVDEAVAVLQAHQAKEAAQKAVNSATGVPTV
MLLE-PAM2 inh – inhibitors of microRNA-mediated deadenylation, human PABP1 MLLE binding; 360,000 tested, 0.36% active; inhibition, % at 20 µM; AID 588489; GST-MLLE / FITC-PAM2 fluorescence polarization; in the data active = inhibition above about 35%, passing the limit was not always enough;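 note: plate controls were DMSO wells with GST-MLLE for no effect and wells lacking GST-MLLE protein for full effect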
UBC9 SUMO inh – blocks human SUMOylation mediated by UBC9 | inhibition, % at 35 µM | 290,000 tested, 0.36% active | HTRF SUMOylation assay, SAE1/SAE2 + UBC9, in vitro | P63279 | AID 2006; in the data active = inhibition above about 50%, passing the limit was not always enough; inconclusive = no clear call, values can overlap the other calls
Efflux pump mplx – blocks antifungal efflux pumps in multiplex yeast assay | S. cerevisiae Candida pump triplex, Nile Red efflux | 330,000 tested, 0.44% active | AID 485275 | inhibition, % at 10 µM;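 active = plate passing quality check with inhibition over a set limit, or well fluorescence over plate mean plus 4 SD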;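 note: Nile Red retained in pooled yeast measured as flow cytometry median fluorescence; 0% = buffer negative control and 100% = Enniatin B positive control; higher means more Nile Red kept so more efflux inhibition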
eIF4H FP inh – inhibitors of RNA binding by human eIF4H | eIF4H fluorescence polarization binding assay | inhibition, % at 35 µM | 290,000 tested, 0.94% active;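 note: calls also rest on retests at 20 µM and on dose response follow-up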
The depositor's hits bear a star; ? = inconclusive; · = no result shown. Unless noted, the rule behind the calls is not given here.

SMILES | ALR inh | PABP polyA inh | MLLE-PAM2 inh | UBC9 SUMO inh | Efflux pump mplx | eIF4H FP inh
CCN1CCN(C(=O)CCc2nnc3ccc(N4CCN(c5cccc(OC)c5)CC4)nn23)CC1 | 99.1* | -6.8 | 0.4 | 21.9 | 0.0 | 4.6
Cc1ccccc1C(=O)NC(=S)Nc1ccc(Cc2ccncc2)cc1 | -1.8 | 3.7 | 25.3 | -13.6 | -7.1 | -8.2
O=C(c1cc(-c2ccc(O)cc2)on1)N1CCN(c2ccc(F)cc2)CC1 | 90.9* | 10.2 | -8.7 | -2.7 | 0.3 | -0.1
O=C(Nc1ccc(N2CCCC2)cc1)C(Cl)c1ccccc1 (configuration not stated) | 97.8* | -2.2 | 13.5 | 10.9 | -0.2 | 4.3
O=C(CSc1nc2ccccc2s1)Nc1ccc(Cl)c(C(=O)O)c1 | 98.9* | 10.8 | 15.5 | -3.4 | 0.2 | 5.4
NC(=O)CSc1nnc(Cc2csc(Nc3ccccc3)n2)n1Cc1ccccc1 | 78.8* | -1.6 | -122.6 | -13.3 | 0.0 | -0.7
COc1ccccc1NC(=O)CCCn1c(=S)[nH]c2ccccc2c1=O | 2.3 | -4.4 | -65.5 | 8.1 | 0.0 | -4.9
CCOc1ccc(NC(=O)CCC(=O)N/N=C(\C)c2cccs2)cc1 | 3.4 | 2.3 | 5.6 | 13.6 | 0.1 | -21.4
CC(NC(=O)c1cccnc1)C(c1cccs1)N1CCN(c2ccccc2F)CC1 (configuration not stated) | 16.8 | 8.3 | -3.1 | -24.5 | 0.1 | -6.2
CC(=O)Nc1ccccc1NC(=O)c1cccc2ccccc12 | · | 5.3 | -8.5 | -9.0 | -0.1 | 3.5
O=C(Cc1cccs1)NNC(=S)NC(=O)c1ccccc1 | 98.2* | 17.1 | 15.3 | -18.5 | -0.5 | 4.8
CCN(CC(=O)N1CCCC1)S(=O)(=O)c1ccc(Br)cc1 | 0.7 | 1.4 | -8.5 | 22.1 | 0.0 | 0.9
CCCN1C(=O)/C(=C2\SC(=S)N(c3c(C)n(C)n(-c4ccccc4)c3=O)C2=O)c2ccccc21 | -7.8 | 14.2 | · | -5.3 | 0.0 | -5.2
Cc1ccccc1CN1CC2=C(CCN(Cc3ccccc3)C2=O)N2CCN=C12 | · | · | -10.0 | · | · | ·
Cc1ccc2cn[nH]c2c1N | 85.2* | 7.6 | 2.8 | 10.8 | -0.2 | 13.0
C=CCN1C=CC=C/C1=C1\SC(=S)N(C)C1=O | 99.2* | 10.1 | -24.3 | 3.2 | 0.0 | -13.4
COC(=O)c1nn(-c2ccccc2)c(=O)cc1O | 4.9 | 4.3 | 11.9 | -6.4 | 0.1 | 2.5
COc1cc([N+](=O)[O-])ccc1-c1ccc(C(=O)Nc2ccc(NC(C)=O)cc2)o1 | 97.8* | 11.5 | -11.9 | 15.7 | 0.1 | 9.1
COc1cc(NC(=O)[C@@H]2O[C@H](CO)[C@@H](O)[C@H]2O)cc(OC)c1OC | · | · | 16.3 | · | · | ·
O=C(CCc1ccncc1)N1CCCC(Nc2ccc(F)c(F)c2)C1 (configuration not stated) | 94.9* | · | -8.0 | · | 0.0 | ·
Cc1cccc(C)c1NC(=O)CN(C)C(=O)c1ccc2nc[nH]c2c1 | · | · | 2.0 | · | 0.0 | ·
Cc1cccc(Oc2ccc(NC(=O)c3ccccc3C(=O)O)cc2)c1 | 98.1* | -9.1 | -6.2 | 1.4 | -0.1 | -8.6
CCc1ccc(-c2nc(CS(=O)CC(=O)NCCc3ccccc3)c(C)o2)cc1 (configuration not stated) | 99.2* | 0.7 | 6.3 | 7.3 | 0.0 | 4.2
Cc1cccc(N2C(=O)C(O)=C(C(=O)c3cccs3)C2c2cccc(Oc3ccccc3)c2)n1 (configuration not stated) | 97.8* | 0.1 | 8.7 | 15.9 | -0.1 | 12.9
COc1ccc(C2=NC(=O)/C(=C\c3cc(OC)c(OC)c(OC)c3)O2)cc1 | 6.2 | -6.2 | 61.3* | -4.6 | 0.0 | -5.5
SMILES | ALR inh | PABP polyA inh | MLLE-PAM2 inh | UBC9 SUMO inh | Efflux pump mplx | eIF4H FP inh
CCN(CC)C(=O)CSc1nc(O)cc(=O)n1C | 72.7 | 26.8 | 22.7 | 7.2 | 0.0 | -8.1
O=C(COc1ncnc2ccccc12)c1ccc2c(c1)OCCO2 | -2.6 | -3.6 | 13.5 | -12.9 | 0.1 | -1.5
CN(Cc1ccco1)S(=O)(=O)c1nnc(NC(=O)c2cccc(Cl)c2)s1 | 96.4* | · | -13.4 | · | -0.2 | ·
CC(C)(O)CCCC(C)(O)c1ccc(C(=O)O)cc1O (configuration not stated) | -3.8 | 49.0 | 14.3 | 25.6 | -0.2 | 84.5*
COc1ccc(/C=N/NC(=O)c2cccnc2)cc1CSc1ccccn1 | 98.7* | -4.7 | 6.3 | 23.5 | 0.1 | -6.2
CC(=O)N/N=C/c1cc(C)n(-c2ccc(Br)cc2)c1C | 97.6* | 13.3 | -2.3 | -6.1 | -0.1 | 7.6
COc1cccc2c(SCC(=O)N/N=C/c3ccc(O)c(O)c3)cc(C)nc12 | 99.6* | 55.2 | 5.2 | 35.6 | 0.0 | 21.2
CC(=O)Nc1ccc(S(=O)(=O)NNC(=O)c2cccc(Cl)c2)cc1 | 99.0* | 5.8 | 30.7 | -2.8 | -0.1 | -7.2
Cc1cc(F)ccc1-c1cc(C(=O)NCc2cccc(C(F)(F)F)c2)[nH]n1 | · | · | 5.0 | · | · | ·
O=C(CSc1nnc(SCc2cccc3ccccc23)s1)Nc1ccc(C(=O)O)cc1 | 98.4* | -6.4 | -4.0 | 15.8 | 0.1 | 9.0
COCCNC(=O)CS(=O)Cc1nc(-c2ccc(OC)cc2)oc1C (configuration not stated) | 98.7* | -5.1 | 11.5 | 18.4 | 0.0 | -9.8
COCC1CCCN(C(=O)c2ccc3nc(Cc4cccc(Cl)c4)oc3c2)C1 (configuration not stated) | -3.2 | -2.5 | 3.0 | 2.1 | 0.2 | -1.0
CCO[C@H]1OC(C(=O)N2CCOCC2)=C[C@@H](c2ccc(Br)cc2)[C@@H]1CCCO | 1.1 | 6.3 | -3.9 | 9.3 | 0.1 | 0.7
Cc1noc(C(=O)N2CCN(c3ccccc3)CC2)c1Cl | 96.4* | 4.1 | -7.2 | -5.8 | 0.0 | -5.4
Cc1ccc(NC(=O)CS(=O)Cc2nc(-c3ccc(C)cc3)oc2C)cc1 (configuration not stated) | 98.8* | 2.9 | 2.0 | 12.5 | 0.1 | 4.3
CC(=O)c1cccc(N(CC(=O)NC2CCCCC2)C(=O)Cn2nnc(-c3ccccc3)n2)c1 | 4.0 | 3.0 | 1.1 | -15.6 | 0.2 | 8.5
Cc1c(C)c2ccc(OCC(=O)NCCCN3CCCC3=O)cc2oc1=O | -19.9 | -1.2 | -6.2 | 10.1 | -0.1 | -9.0
CCCCNC(=O)CS(=O)Cc1nc(-c2cccc(C)c2)oc1C (configuration not stated) | 98.8* | -4.3 | 15.1 | 2.8 | -0.1 | -0.8
COc1ccc(S(=O)(=O)CCC(=O)N2c3ccccc3CC2C)cc1 (configuration not stated) | -1.2 | -5.1 | 0.4 | 6.7 | 0.2 | -6.8
CCOC(=O)C1(C(=O)OCC)NC(=O)CC1CC(C)C (configuration not stated) | · | · | -4.1 | · | · | ·
CCOC(=O)CC1CCCCN1Cc1nc(-c2ccc(F)c(OC)c2)oc1C (configuration not stated) | -3.7 | -5.2 | 2.8 | -1.1 | 0.1 | -8.9
CCOC(=O)Nc1sc(NS(=O)(=O)c2ccc(C)cc2)nc1C | 30.5 | -5.8 | 33.7 | 19.9 | 0.0 | 2.1
